# PubChem BioAssay (NCATS)
# Results filed as inconclusive are left out. A call without a number means that no potency is given here. Active and inactive are the calls of the source. Unless noted, calls come from the whole dose curve; as a rule, active = well fitted curve in the direction sought with a large enough effect; inconclusive = small, poorly fitted or top-dose-only effect, or another doubt; inactive = no such curve, though single readings can be large; an effect the other way counts as inactive or inconclusive.
# Tests used:
# [1] = Cytotoxicity counterscreen for NFkB agonists and antagonists (AID 624476);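 note: cells exposed to compound for 48 hours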
# [2] = qHTS Assay for Identification of Small Molecule Agonists for NFkB Signaling Pathway. (AID 624478)
# Outline: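 NFkB-bla ME-180 cells (beta-lactamase reporter under NFkB response element) were plated overnight, treated with compound plus TNF alpha at 10 pM final (its EC50) for 5 hrs at 37 C, then loaded with LiveBLAzer substrate for 2 hrs.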
# [3] = qHTS Assay for Identification of Small Molecule Antagonists for NFkB Signaling Pathway. (AID 624479; calls by dose curve;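 note: pathway stimulated with TNF alpha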; note: potency is the fitted concentration of half-maximal effect)
# [4] = Cell Proliferation Assay against the HBL1 Cell Line (AID 651646); conditions: HBL1 DLBCL cells; at 46.1 µM (top of the series) unless noted;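 note: cells exposed to compound for 48 h before reading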
# Outline: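 500 log-phase HBL1 cells per well in phenol red-free RPMI with 5% FBS were treated with compounds for 48 h at 37 °C, 5% CO2. Viability was read by CellTiter-Glo luminescence, normalized to DMSO (100%) and 9.2 uM bortezomib final (0%).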
# [5] = Cell Proliferation Assay against the TMD8 Cell Line (Caspase readout at 16 hrs) (AID 651712)
# Outline: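 TMD8 cells (500/well) in phenol-red-free RPMI with glutamine, 5% FBS, were exposed to compounds for 16 h at 37 °C. Caspase 3/7 activation was read by Caspase-Glo luminescence; percent activity normalised to DMSO (0%) and 9.2 uM bortezomib final (100%).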
# [6] = Cell Proliferation Assay against the TMD8 Cell Line (Caspase readout at 8 hrs) (AID 651713)
# Outline: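 TMD8 cells (500/well) in phenol red-free RPMI with 5% FBS were treated with compounds for 8 h at 37C, 5% CO2. Caspase-Glo 3/7 luminescence was read after 15 min at room temperature and normalised to DMSO (0%) and 9.2 uM bortezomib (100%).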
# [7] = Cell Proliferation Assay against the TMD8 Cell Line (AID 651645); conditions: TMD8 DLBCL cell line proliferation/viability; at 46.1 µM (top of the series) unless noted;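 note: cells exposed to compound for 48 h before reading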
# Outline: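 Luminescent ATP read-out (CellTiter-Glo, 15 min RT) after 48 h compound exposure of log-growing TMD8 cells at 37C; percent activity scaled between DMSO as 100% and 9.2 uM bortezomib final as 0%.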
Structure (SMILES),Potency [1],outcome [2],Potency [3],"viability, percent of control [4] [%]",Potency [5],Potency [6],viability (% of control) [7] [%]
CC(=O)NC(C)c1ccc(Oc2ccc(OC(C)C)cc2)cc1 (centres undefined),inactive,inactive,inactive,62.8,inactive,inactive,
O=c1ncn2nc(Sc3ccc(F)cc3F)ccc2c1-c1c(Cl)cccc1Cl,inactive,inactive,inactive,62.3,,inactive,65.5
CC(C)(C)OC(=O)CN(Cc1ccc(Cl)cc1)Cc1ccc([N+](=O)[O-])s1,,inactive,inactive,47,,inactive,7.07
CN(C)C(=O)c1ccc(S(=O)(=O)c2ccc(NC(=O)[C@@](C)(O)C(F)(F)F)c(Cl)c2)cc1,,inactive,inactive,86.5,inactive,inactive,73
OCCC#Cc1nc(-c2ccc(F)cc2)c(-c2ccncc2)n1CCCc1ccccc1,,inactive,14.9 µM (active),55.3,,,67.4
CCOc1ccc(Cc2cc([C@@H]3O[C@H](CO)[C@@H](O)[C@H](O)[C@@H]3O)ccc2Cl)cc1,inactive,inactive,,94.2,,inactive,87.2
COc1c(Cl)cc2c([nH]c3cnccc32)c1NC(=O)c1cccnc1C,inactive,inactive,,62.3,,inactive,68.9
CCC(C)n1ncn(-c2ccc(N3CCN(c4ccc(OC[C@H]5CO[C@](Cn6cncn6)(c6ccc(Cl)cc6Cl)O5)cc4)CC3)cc2)c1=O (some centres undefined),,,,77,inactive,inactive,77.9
COc1cc(Nc2ncc3c(n2)-c2ccc(Cl)cc2C(c2c(F)cccc2OC)=NC3)ccc1C(=O)O,,inactive,inactive,53,,inactive,31.4
CCn1c(-c2nonc2N)nc2c(C#CC(C)(C)O)ncc(OC[C@H]3CCCNC3)c21,,inactive,,70.2,,,22.8
C/C(=C\C(=O)Nc1ccccc1C(=O)O)c1ccc2ccccc2c1,,inactive,,70.3,,inactive,53.7
COc1cc2nccc(Oc3ccc(NC(=O)NC4CC4)c(Cl)c3)c2cc1C(N)=O,,inactive,18.8 µM (active),83.1,inactive,inactive,30.4
CS(=O)(=O)Oc1ccc2c(NC(N)=O)c(C(=O)c3ccc(Cl)cc3Cl)oc2c1,inactive,inactive,,78.9,,inactive,84.9
NC(=O)c1ccc(-c2nc(-c3ccc4c(c3)OCCO4)c(-c3ccccn3)[nH]2)cc1,inactive,inactive,,105,,inactive,83.2
